# Several values for one entry are separate records, joined by “and”; a condition that tells them apart may be missing. Equal values may be shown once. Compounds without any hit were thinned out: in the full panel of roughly 83,000, 20% have a hit.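 Plates (96-well) were seeded with cells, treated with compound at one concentration, and incubated for 48 hours before percent growth was determined.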 Activity calls are given as the source filed them. Where a SMILES comes first, the peptide text is derived from it. The star is where a group is joined. Trt = c1ccc(C(c2ccccc2)(c2ccccc2)*)cc1; Cbz = O=C(OCc1ccccc1)*
# Test system: A498 renal
# Experiment: NCI-60 one-dose screen, 48 h (100 = growth as untreated, 0 = no growth, -100 = all killed)
# Details: 10 µM
# Method: Growth inhibition of the A498 human tumor cell line is measured as a screen for anti-cancer activity. Cells are grown in 96 well plates and exposed to the test compound for 48 hours. Compounds are tested at a single concentration, which is 10^-5 M for most compounds. The reported endpoint is percent growth (GI% or GIPRCNT), where numbers from 0 - 100% represent growth inhibition, and numbers from -100% - 0 represent cell death. For example, a value of 40 represents 60% growth inhibition. A value of 0 means no net growth occurred over the course of the experiment. A value of -40 indicates 40% of cells at the beginning of the experiment died by the end of the experiment. A value of -100 means all cells are dead at the end of the experiment.
# NCI-60 Human Tumor Cell Lines Screen was performed using the standard one-dose NCI protocol, which is described in more detail at https://dtp.cancer.gov/discovery_development/nci-60/default.htm.
# Compounds with GIPRCNT values below 10 were considered active. Activity score was based on GIPRCNT using the following formula: […]
# Score is 0 for GIPRCNT values of 100 or above, 50 for GIPRCNT values of 0, and 100 for GIPRCNT values of -100.
row,Compound,growth
1,COc1ccc(-c2cscc2N)cc1,83.3% (inactive)

# Same assay, conditions: 10 µM unless noted
row,Compound,growth
1,C[N+](C)=c1ccc2nc3c(cc(NCCCNc4cc5oc6cc(=[N+](C)C)ccc-6nc5c5ccccc45)c4ccccc43)oc-2c1,109% (inactive)
2,Cc1ccc2c(ccc3c[n+]4c5ccccc5ccc4n32)c1,16% (inactive)
3,O=C(/C=C/C=C/c1ccccc1)c1ccco1,106% (inactive)
4,Nc1nc(N)c2c(ccc3c2ccn3Cc2cccc([N+](=O)[O-])c2)n1,-89.5% (active)
5,COC(=O)c1nc(=S)[nH]c(C(=O)OC)c1C(=O)c1ccc2ccccc2c1,119% (inactive)
6,O=C(Oc1cccc2cccnc12)c1ccccc1,117% (inactive)
7,CC(C)c1ccc2nc3ccc(C(=O)NCCN4CCN(c5ccccc5)CC4)cn3c(=O)c2c1,81.8% (inactive)
8,COC(=O)[C@@]12OC[C@]34[C@H]([C@@H](O)[C@@H]1O)[C@@]1(C)[C@H](O)C(=O)C=C(C)[C@@H]1C[C@H]3OC(=O)C(OC(C)=O)[C@@H]24 (stereo not given in full),-49.4% (active)
9,O=C(CC1(O)C(=O)Nc2c(Cl)ccc(Cl)c21)c1ccc(Cl)cc1Cl (stereo not given),79.7% (inactive)
10,CN(C)c1ccc(/C=N/N=C(\C#N)[S][Sn]([Cl])([c]2ccccc2)[c]2ccccc2)cc1,32% (inactive)
11,COc1ccccc1OC(=O)Oc1ccccc1OC,108% (inactive) and 103% (inactive)
12,Cc1ccnc2c1ccc1c(C)ccnc12,19.5% (inactive)
13,CCOC(=O)/C(=C\c1ccc(-c2ccccc2)cc1)C(C)=O,92.2% (inactive)
14,O=[N+]([O-])c1ccc2c(N=Nc3ccc4ccccc4c3O)c(O)cc(S(=O)(=O)O)c2c1,108% (inactive)
15,O=[N+]([O-])c1ccc(N=Nc2ccc(O)cc2O)cc1,13.8% (inactive)
16,COc1ccc2nc3cc(Cl)ccc3c(NCCNc3c4ccc(Cl)cc4nc4ccc(OC)cc34)c2c1,22.2% (inactive)
17,O=C(Nc1ccccc1)Oc1c(Cl)c(Cl)c(Cl)c(Cl)c1Cl,95.9% (inactive) and 76.8% (inactive)
18,CCC1OC(OC)C=CC1=O (stereo not given),90.3% (inactive)
19,O=C(/C=C\c1cc(Br)ccc1O)/C=C/c1cc(Br)ccc1O,-70.1% (active)

row,Compound,growth
1,N#CSCC(=O)c1ccc(Cl)cc1,83.7% (inactive)
2,O=C1c2cccnc2-c2nccc3c2c1nc1cc(Br)ccc13,-52% (active) and -78.4% (active)
3,CNc1ccc(N)cc1,120% (inactive)
4,O=C(Nc1ccc(F)cc1)ON=C1CCCCC1,95.2% [100 µM] (inactive)
5,CCN(CC)CCOc1ccc(-c2nc3cc(Cl)ccc3s2)cc1,-0.459% (active)
6,NC(=O)/C=C/C(=O)c1c(Cl)cccc1Cl,-58.4% (active)
7,CC1SC(=S)N(c2ccc(Cl)cc2)C1=O (stereo not given),143% (inactive) and 122% (inactive)
8,Oc1c(Cl)cc(Cl)c2cccnc12,67.6% (inactive) and 66.6% (inactive)
9,O=C(/C=C/c1cccc(Cl)c1)c1ccccc1,79.7% (inactive) and 102% (inactive)
10,CN(C)c1ccc(N=Nc2cccc3ccccc23)cc1,85.3% (inactive)
11,CCOC(=O)c1c(C)[nH]c(CO)c1C,107% (inactive)
12,COc1cc(NS(C)(=O)=O)ccc1Nc1c2ccccc2nc2ccccc12,-7.27% [2.5 µM] (active)
13,Cc1cc2nc(CS)[nH]c2cc1C,95.7% (inactive)
14,COc1cc(/C=C/C(C)=O)ccc1O,79.1% (inactive) and 116% (inactive)
15,CC(C)(C)c1ccc(O)c(C2CCCCC2)c1,107% (inactive)
16,Cc1ccc2nc(-[n+]3cc4ccccc4cc3C)ccc2c1,52.5% (inactive)
17,COC(=O)C(CSC(c1ccccc1)(c1ccccc1)c1ccccc1)NC(=O)C(CC(N)=O)NC(=O)OCc1ccccc1 (stereo not drawn) (Cbz-Asn-Cys(Trt)-OMe; configuration not given here),21.1% (inactive)
18,CCCCCCCCCCCCCCNCc1ccccc1,92.7% (inactive)
19,CN1c2ccccc2C(C)(C)C12C=Cc1cc(O)ccc1O2 (stereo not given),26% (inactive)

# Same assay, conditions: 100 µM
row,Compound,growth
1,COc1ccc(-c2cscc2N)cc1,80.6% (inactive)

# From PubChem BioAssay (NCI)
